{
  "source": "PubChem BioAssay (NCATS)",
  "note": "Results filed as inconclusive are left out. Active and inactive are the calls of the source. The call rests on the fitted dose curve; in most records, active means well fitted cell-killing curve with a large enough effect; inconclusive means small, poorly fitted or top-dose-only effect, or effect the other way; inactive means flat fitted curve, though single readings scatter. On the % scale 0 is the no-effect control and ±100 the full control effect.",
  "data": [
    {"test_system": "Tov-21-G", "experiment": "Primary qHTS to identify gynecologic anti-cancer compounds using libraries of approved drugs and bioactive compounds (AID 1345084); further: nearly all actives have a fitted effect of over 55% in size", "conditions": "Gynecologic cancer cell panel viability, ATPlite luminescence, 48 h; series mostly up to 57.5 µM; activity change, negative = cytotoxicity: at the top concentration", "how_it_was_run": "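48 h compound exposure at 37 C, 5% CO2; five-point qHTS. ATPlite luminescence readout of cell ATP.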", "values": [
      {"smiles": "CC1(C)CCC(C)(C)c2cc3c(cc21)Sc1ccccc1N=C3c1ccc(C(=O)O)cc1", "activity change, negative = cytotoxicity": "13.7% (inactive)"},
      {"smiles": "O=C(O)c1n[nH]c2c1C[C@H]1C[C@@H]21", "activity change, negative = cytotoxicity": "12.6% (inactive)"},
      {"smiles": "COc1cc(C2Oc3c(O)cc(CCCO)cc3C2CO)ccc1O[C@H]1O[C@H](C)[C@@H](O)[C@H](O)[C@@H]1O", "note": "(stereo partly drawn)", "activity change, negative = cytotoxicity": "-3.87% [at 25.3 µM] (inactive)"},
      {"smiles": "CC(=C/C(=O)O)/C=C/[C@]1(O)[C@@]2(C)CO[C@]1(C)C[C@H](O[C@@H]1O[C@H](CO)[C@@H](O)[C@H](O)[C@H]1O)C2", "activity change, negative = cytotoxicity": "3.5% [at 25.3 µM] (inactive)"},
      {"smiles": "CC1(C)CC[C@]2(C(=O)O)CC[C@]3(C)C(=CCC4[C@@]5(C)C[C@H](O)[C@H](O[C@@H]6OC[C@H](O)[C@H](O)[C@H]6O)[C@@](C)(CO)C5CC[C@]43C)[C@@H]2C1", "note": "(stereo partly drawn)", "activity change, negative = cytotoxicity": "-3.35% [at 25.3 µM] (inactive)"},
      {"smiles": "C1CCN2CC3C[C@@H](CN4CCCC[C@@H]34)[C@H]2C1", "activity change, negative = cytotoxicity": "3.94% (inactive)"},
      {"smiles": "COc1ccc(C)c2sc(NC(=O)c3ccncc3)nc12", "activity change, negative = cytotoxicity": "-21.6% (inactive)"},
      {"smiles": "CC(C)[C@@H](C)/C=C/[C@@H](C)[C@H]1CC[C@H]2C3=CC=C4C[C@@H](O)CC[C@]4(C)[C@H]3CC[C@]12C", "activity change, negative = cytotoxicity": "8.16% [at 25.3 µM] (inactive)"},
      {"smiles": "COc1ccccc1CC(C(=O)O)N(C)C(=O)c1ccccc1", "note": "(stereo not drawn)", "activity change, negative = cytotoxicity": "13.2% [at 38.5 µM] (inactive)"},
      {"smiles": "C=C1[C@@H]2[C@H]3OC(=O)C(=C)[C@@H]3CC[C@@](C)(O)[C@@H]2C[C@@H]1O[C@@H]1O[C@H](CO)[C@@H](O)[C@H](O)[C@H]1O", "activity change, negative = cytotoxicity": "5.71% [at 25.3 µM] (inactive)"},
      {"smiles": "COCCCNCC1COc2ccccc2O1", "note": "(stereo not drawn)", "activity change, negative = cytotoxicity": "5.07% (inactive)"},
      {"smiles": "COc1cc(/C=C/C(=O)OC2CC(OC(C)=O)C(OC(C)=O)C3C2CCC2C(=O)OC(c4ccoc4)CC23C)ccc1O[C@@H]1O[C@H](CO)[C@@H](O)[C@H](O)[C@H]1O", "note": "(stereo partly drawn)", "activity change, negative = cytotoxicity": "-20.7% [at 25.3 µM] (inactive)"},
      {"smiles": "CO[C@@H]1CC[C@H](OC[C@]2(COC(=O)c3ccc(C)[nH]3)[C@H](OC(C)=O)CC[C@@]3(C)[C@@H]4CC=C(C)[C@@H](C5=C(O)C(=O)OC5O)[C@]4(C)CC[C@@H]32)O[C@H]1C", "note": "(stereo partly drawn)", "activity change, negative = cytotoxicity": "2.71% [at 25.3 µM] (inactive)"},
      {"smiles": "C=C1CCC2C(OC(=O)C2(O)COC(C)=O)C2C(=C)C(O)CC12", "note": "(stereo not drawn)", "activity change, negative = cytotoxicity": "5.88% [at 38.5 µM] (inactive)"},
      {"smiles": "CC1=C2C=C(CO)C(CO)CCC2(C)CCC1=O", "note": "(stereo not drawn)", "activity change, negative = cytotoxicity": "1.58% (inactive)"},
      {"smiles": "C=C1[C@H]2CC[C@]3(O)[C@@](CC[C@@H]4[C@](C)(C(=O)O)CCC[C@]43C)(C2)[C@H]1OC(=O)/C(C)=C\\C", "activity change, negative = cytotoxicity": "10.4% [at 25.3 µM] (inactive)"},
      {"smiles": "O=C(O[C@H]1[C@@H]2C=CO[C@@H](O[C@@H]3O[C@H](CO)[C@@H](O)[C@H](O)[C@H]3O)[C@@H]2[C@@]2(CO)O[C@@H]12)c1ccc(O)cc1", "activity change, negative = cytotoxicity": "0.137% [at 25.3 µM] (inactive)"},
      {"smiles": "CC(C)(O)/C=C1/C(=O)C(C)(C)C(=O)C(C)(C)C1(O)O[C@@H]1O[C@H](COC(=O)c2cc(O)c(O)c(O)c2)[C@@H](O)[C@H](O)[C@H]1O", "note": "(stereo partly drawn)", "activity change, negative = cytotoxicity": "-2.58% [at 25.3 µM] (inactive)"},
      {"smiles": "CN1CC[C@@H](NC(=O)Nc2ccc(C#N)cc2)C[C@@H]1c1nc2ccccc2[nH]1", "activity change, negative = cytotoxicity": "4.42% (inactive)"},
      {"smiles": "C[C@H]1[C@H](C)CC[C@]2(C(=O)O[C@@H]3O[C@H](CO)[C@@H](O)[C@H](O)[C@H]3O)CC[C@]3(C(=O)O)C(=CCC4[C@@]5(C)CC[C@H](O[C@@H]6O[C@H](CO)[C@@H](O)[C@H](O)[C@H]6O)C(C)(C)C5CC[C@]43C)[C@H]12", "note": "(stereo partly drawn)", "activity change, negative = cytotoxicity": "-3.54% [at 11.6 µM] (inactive)"},
      {"smiles": "c1nc(NC2CCCCCC2)c2cc(CNC[C@H]3CCCO3)sc2n1", "activity change, negative = cytotoxicity": "7.82% (inactive)"},
      {"smiles": "CCNC(=O)[C@H]1O[C@H](n2cnc3c(NCC(c4ccccc4)c4ccccc4)nc(C(=O)NCCNC(=O)NC4CCN(c5ccccn5)CC4)nc32)[C@H](O)[C@@H]1O", "activity change, negative = cytotoxicity": "-3.59% (inactive)"},
      {"smiles": "CC1CC(=O)C2=C(O1)OC1(C)CCC3C(C)(C)C=CC(=O)C3(C)C1C2", "note": "(stereo not drawn)", "activity change, negative = cytotoxicity": "0.263% [at 38.5 µM] (inactive)"},
      {"smiles": "COc1ncc(-c2ccc3c(Nc4cc(Oc5cc(F)cc(F)c5)cc(C(=O)O)c4)c(S(=O)(=O)NC4CC4)cnc3c2)c(OC)n1", "activity change, negative = cytotoxicity": "1.65% (inactive)"},
      {"smiles": "CC(=O)O[C@@H]1[C@H]2[C@@H](OC(=O)c3ccccc3)[C@@H](C)C[C@]2(O)[C@H](OC(C)=O)[C@@]2(C)[C@@H]3CC(C)(C)C(=O)[C@]3(OC(C)=O)C[C@@]12C", "activity change, negative = cytotoxicity": "2.55% [at 25.3 µM] (inactive)"},
      {"smiles": "COc1ccc(/C=C/C(=O)O[C@@H]2[C@@H](OC(C)=O)[C@@H](OC(C)=O)[C@H](O[C@H]3[C@@H]4C=CO[C@@H](O[C@@H]5O[C@H](CO)[C@@H](O)[C@H](O)[C@H]5O)[C@@H]4[C@@]4(CO)O[C@@H]34)O[C@H]2C)cc1O", "activity change, negative = cytotoxicity": "2.9% [at 25.3 µM] (inactive)"},
      {"smiles": "CC1=CC(=O)OC(C)(CC(C)(O)C(=O)O)C1", "note": "(stereo not drawn)", "activity change, negative = cytotoxicity": "2.03% (inactive)"},
      {"smiles": "O=C(OCc1cccc(O)c1O[C@@H]1O[C@H](CO)[C@@H](O)[C@H](O)[C@H]1O)C1(O)C(=O)C2C=CC1C1C=CC(=O)C(O)(C(=O)OCc3cccc(O)c3O[C@@H]3O[C@H](CO)[C@@H](O)[C@H](O)[C@H]3O)C21", "note": "(stereo partly drawn)", "activity change, negative = cytotoxicity": "1.57% [at 11.6 µM] (inactive)"},
      {"smiles": "C[C@H]1[C@H](C)CC[C@]2(C(=O)O)CC[C@]3(C)C(=CC[C@@H]4[C@@]5(C)C[C@@H](O)[C@H](O)[C@@](C)(CO)[C@@H]5CC[C@]43C)[C@H]12", "activity change, negative = cytotoxicity": "-1.82% (inactive)"},
      {"smiles": "COc1cc(C[C@H]2COC(=O)[C@@H]2Cc2ccc(O)c(OC)c2)ccc1O", "activity change, negative = cytotoxicity": "6.47% [at 38.5 µM] (inactive)"},
      {"smiles": "COC(=O)C1=CO[C@@H](O[C@@H]2O[C@H](CO)[C@@H](O)[C@H](O)[C@H]2O)[C@@H]2[C@@](C)(O)[C@@H](O)C[C@]12O", "activity change, negative = cytotoxicity": "-1.66% [at 25.3 µM] (inactive)"},
      {"smiles": "C/C(=C\\CCC(C)(O)c1ccc(C)cc1)C(=O)O", "note": "(stereo not drawn)", "activity change, negative = cytotoxicity": "9.2% (inactive)"},
      {"smiles": "C/C=C(\\C)C(=O)O[C@H]1[C@H](O)[C@]2(COC(C)=O)[C@H](O)C[C@]3(C)C(=CCC4[C@@]5(C)CC[C@H](O[C@@H]6O[C@H](C(=O)O)[C@@H](O[C@@H]7O[C@H](CO)[C@@H](O)[C@H](O)[C@H]7O)[C@H](O)[C@H]6O[C@@H]6O[C@H](CO)[C@@H](O)[C@H](O)[C@H]6O)[C@](C)(CO)C5CC[C@]43C)[C@@H]2CC1(C)C", "note": "(stereo partly drawn)", "activity change, negative = cytotoxicity": "0.503% [at 11.6 µM] (inactive)"},
      {"smiles": "COC1=Cc2c(nc3n(c2=O)C(C)C(=O)NC3(O)C(C)C)OC=C1", "note": "(stereo not drawn)", "activity change, negative = cytotoxicity": "-3.71% [at 38.5 µM] (inactive)"},
      {"smiles": "COc1c(C(CC(C)C)OC(C)=O)ccc(Oc2c(O)cc(C)cc2/C=C/C(C)=O)c1C(=O)O", "note": "(stereo not drawn)", "activity change, negative = cytotoxicity": "-0.925% [at 25.3 µM] (inactive)"},
      {"smiles": "COc1cc(O[C@@H]2O[C@H](CO)[C@@H](O)[C@H](O)[C@H]2O)c(CCC(=O)OC[C@H]2O[C@@H](Oc3cc(OC)c(C4OC(=O)C(C)(O)C4O)cc3CCC(=O)O)[C@H](O)[C@@H](O)[C@@H]2O)cc1C1OC(=O)C(C)(O)C1O", "note": "(stereo partly drawn)", "activity change, negative = cytotoxicity": "-4.07% [at 11.6 µM] (inactive)"},
      {"smiles": "CC1CC(O)CC(C)(C)C1(O)CCO", "note": "(stereo not drawn)", "activity change, negative = cytotoxicity": "-3.41% (inactive)"},
      {"smiles": "CC(=O)c1c(O)cc2c(c1C)C(=O)CC(O)C2", "note": "(stereo not drawn)", "activity change, negative = cytotoxicity": "2.24% (inactive)"}
    ]}
  ]
}
